Compound activity: PubChem, National Center for Advancing Translational Sciences (NCATS)
An excerpt weighted towards active compounds, which were near 3% of everything screened.
PLK1 PBD block – qHTS for Inhibitors of PLK1-PDB (polo-like kinase 1 - polo-box domain): Primary Screen. Plk1 PBD binding of FITC phosphopeptide, fluorescence polarization. Serine/threonine-protein kinase PLK1 (Homo sapiens), P53350. 2.8% of 360,000 active. Potency, µM, inactives show max response, negative = inhibition, actives largely listed as inhibitors; note: series mostly up to about 57 µM; nearly all actives have a fitted effect of over 65% in size
Target sequence (P53350 whole entry, looked up, the tested form may be a part): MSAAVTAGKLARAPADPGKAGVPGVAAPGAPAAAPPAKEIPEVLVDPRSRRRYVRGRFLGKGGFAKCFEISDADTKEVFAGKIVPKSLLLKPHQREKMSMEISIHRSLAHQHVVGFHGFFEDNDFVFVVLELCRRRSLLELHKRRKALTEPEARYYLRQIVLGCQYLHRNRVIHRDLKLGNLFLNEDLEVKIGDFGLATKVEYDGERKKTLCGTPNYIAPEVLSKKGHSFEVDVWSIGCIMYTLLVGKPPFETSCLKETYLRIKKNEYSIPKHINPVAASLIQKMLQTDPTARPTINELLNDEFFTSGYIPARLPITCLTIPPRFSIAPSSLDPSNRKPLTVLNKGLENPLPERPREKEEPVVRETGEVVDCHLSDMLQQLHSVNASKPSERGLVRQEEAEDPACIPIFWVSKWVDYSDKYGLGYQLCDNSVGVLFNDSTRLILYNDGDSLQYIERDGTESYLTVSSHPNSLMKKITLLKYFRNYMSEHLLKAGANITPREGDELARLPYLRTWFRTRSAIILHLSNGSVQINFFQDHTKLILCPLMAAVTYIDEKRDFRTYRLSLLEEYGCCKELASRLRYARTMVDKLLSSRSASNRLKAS
12-LOX inh – Primary qHTS assay for inhibitors of human arachidonate 12S-lipoxygenase (ALOX12): Round 2 | Polyunsaturated fatty acid lipoxygenase ALOX12 (Homo sapiens), P18054 | purified 12hLO, xylenol orange hydroperoxide absorbance | Potency, µM (titrated, usually from 108 µM), for inactives: at the top dose activity change, negative = inhibition, hits mostly inhibitors | 1.1% of 580,000 active | AID 1671190, 2021
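Purified human 12hLO (150 nM final) in 25 mM Hepes, 0.01% Triton X-100, pH 7.0 was preincubated 15 min at room temperature with compound. Then 40 uM arachidonic acid was added, 30 min. Hydroperoxide was read by Fe-XO absorbance ratio 573/405 nm.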
KAT2A inh – qHTS Assay for Inhibitors of GCN5L2 | Histone acetyltransferase KAT2A (Homo sapiens), Q92830 | GCN5L2 HAT assay, ThioGlo1 CoA-SH fluorescence | Potency, µM (series often up to 58.9 µM), inactives show top-dose activity change, negative = inhibition, usual class: inhibitors | 0.21% of 390,000 active
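GCN5L2 (20nM final) in 50mM HEPES, 0.1mM EDTA pH 7.5, 0.01% Tween-20 was preincubated 15 min at room temperature with compound, then given ThioGlo1 (50uM), H3(1-25) peptide (75uM) and acetyl-CoA (70uM); CoA-thiol fluorescence (Ex340/Em540) was read at 0 and 20 min.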
VDR inhibitor – Inhibitors of the vitamin D receptor (VDR): qHTS. VDR-SRC2-3 peptide fluorescence polarization, 2 h. Potency, µM, for inactives: max response, negative = inhibition, actives largely listed as inhibitors. 0.93% of 400,000 active
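FP read-out; VDR + SRC2-3 coactivator peptide; 23 nl compound by pintool; 2 h RT incubation; reagents held at 4 deg C, protected from light.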
* hit, by the source's call; u = inconclusive; x = no result given; ! = not confirmed by another sample; [ ] = dose if it differs, or a comment. Calls come from the whole dose curve; as a rule, active = well fitted curve in the direction sought with a large enough effect; inconclusive = small, poorly fitted or top-dose-only effect, or another doubt; inactive = no such curve, though single readings can be large; an effect the other way counts as inactive or inconclusive. % is set by controls: 0 for no effect and ±100 for the full control effect; potency is the fitted concentration of half-maximal effect.

SMILES	PLK1 PBD block	12-LOX inh	KAT2A inh	VDR inhibitor
COc1cc(OC)c(OC)cc1/C=C1/C(=O)N=C(N)N1C	21.2µM*	-9.6%	-1.1%	u
Cc1cccc(NC(=S)NCCSc2ccc(Cl)cc2)c1	-13.2%	u	-7.5%	-2.2%
Cc1ccc2c(c1)NC(=O)C(CC(=O)NCCCN1CCCC1=O)O2 (stereo not drawn)	29.9µM*	471.6%	-1.3%	u
Cc1cc(Cl)ccc1OCCCc1n[nH]c(=S)n1Cc1ccco1	x	17.8µM*	x	x
CN1C(=O)/C(=C\c2ccco2)N=C1c1ccc(Cl)cc1Cl	-13.6%	-19.3%	-11.9%	2.9%
O=C(COC(=O)c1c2c(nc3ccccc13)/C(=C\c1ccco1)CC2)NC1CCCC1	9.47µM*	7.08µM*	x	-18.1%
Cc1cccc(-c2ocnc2C(=O)NCCc2ccccc2)c1	x	6.1%	x	x
COC(=O)C(C)Sc1ncnc2c1nnn2-c1ccc(F)cc1 (stereo not drawn)	-8.1%	0.0%	-4.0%	-20.5%
Cn1c(=O)c2c(nc(NCC(O)c3ccccc3)n2Cc2ccc(Cl)cc2Cl)n(C)c1=O (stereo not drawn)	x	-5.0%	x	x
O=C(NCCN1CCCC1)c1c[nH]c2ccccc12	x	-18.6%	x	x
Cc1ccc(Cn2cccc2/C=N/NC(=S)Nc2ccc(C)cc2)cc1	-2.6%	44.7µM*	-2.7%	-7.7%
CCOC(=O)C1=C(O)c2ccccc2C(=O)/C1=C\c1ccc(C)cc1	0.67µM*	10µM*	-9.4%	u
CCc1ccccc1NC(=S)NCCSc1ccc(Cl)cc1	-3.4%	50.1µM*	-15.0%	-2.4%
CC1=C(C(N)=O)S(=O)(=O)c2ccccc21	21.2µM*	-25.6%	-9.4%	u
CCN1C(=O)[C@@H]2[C@@H](c3ccc(-c4ccc5c(c4)OCO5)c(OC)c3)N3CCC[C@@]3(C(=O)OC)[C@@H]2C1=O	0.1%	11.2µM*	-5.7%	4.7%
CCc1ccc(-c2c(C)sc(N)c2C#N)cc1	x	28.2µM*	x	x
COC(=O)c1ccc2nc(-c3ccc(C#N)cc3)c(Cc3ccsc3)n2c1	1.0%	u	x	x
Cc1ccc(SC(C)C(=O)Nc2c(C)cccc2C)cc1 (stereo not drawn)	x	3.4%	x	x
CCn1c(C)nc2cc(C(=O)N/N=C/c3cccc(OC)c3O)ccc21	-0.2%	u	-10.3%	4.0%
COc1cc(C(=O)Nc2c(C(=O)O)[nH]c3ccc(Br)cc23)cc(OC)c1OC	u	39.8µM*	-2.2%	-9.1%
CCCc1nnc(NC(=O)c2cc(=O)c3cc(Cl)c(C)cc3o2)s1	x	22.4%	x	x
Cc1ccc(NC(=S)Nc2ccccn2)c(C)c1	u	11.2µM*	-0.5%	0.1%
Cc1cc(C)c2c(CN3CCN(Cc4ccccc4)CC3)cc(=O)oc2c1	1.0%	14.1µM*!	-1.3%	17.9%
N/C(=N\OC(=O)c1ccc(Cl)cc1Cl)c1ccncc1	-0.3%	u	-4.1%	-9.5%
Cc1ccc(-c2noc(-c3cccnc3NC(C)c3ccccc3)n2)cc1 (stereo not drawn)	x	-4.5%	x	x
SMILES	PLK1 PBD block	12-LOX inh	KAT2A inh	VDR inhibitor
COc1ccc(N2CCN(C(=O)c3[nH]c4ccc(OC)cc4c3C)CC2)cc1	26.7µM*	-11.8%	-8.0%	-21.3%
Cc1c(C(=O)CSc2nnc(C3CC3)n2C)sc2ccccc12	x	15.9%	x	x
CCCCn1c(=O)[nH]c(=O)c2c1nc(COC(=O)c1ccccc1)n2CCC(C)C	x	-9.6%	x	x
O=C(OCc1cccc(F)c1)c1ccc(C2Nc3ccccc3S(=O)(=O)N2)cc1 (stereo not drawn)	x	15.7%	x	x
O=C(NCCc1ccccn1)c1cccc(NS(=O)(=O)c2ccc3c(c2)OCCO3)c1	x	-30.6%	x	x
Cc1ccc(C(=O)N/C(=C\c2ccc(F)cc2)C(=O)NCCCn2ccnc2)cc1	-0.4%	0.3%	-0.2%	-10.0%
S=c1nn[nH]c2ccccc12	26.7µM*	31.6µM*	x	-14.2%
CCOc1ccc(NC(=O)CC2C(=O)N(CC)C(=S)N2CCNC(C)=O)cc1 (stereo not drawn)	-3.8%	-24.8%	0.6%	6.4%
N#Cc1c(NC(=O)/C=C/c2ccco2)sc2c1CCCC2	-24.4%	35.5µM*	44.8%	-5.1%
COc1ccc(OC)c(CCNC(=O)c2ccc3c(c2)N(Cc2ccc(C)cc2)CCS3)c1	x	u	-3.4%	-9.1%
N#CCC(=O)Nc1ccc(C(=O)OCC(=O)c2ccc3c(c2)OCCO3)cc1	11.9µM*	-2.8%	-17.6%	-24.3%
Cc1cccc(-n2cnc3cc([N+](=O)[O-])ccc32)c1	16.8µM*	-17.0%	11.0%	-20.4%
CCn1c(-c2ccc(C(C)(C)C)cc2)n[nH]c1=S	-14.0%	15.8µM*	-4.1%	10.4%
COc1ccc(-c2cc(N3CCC(NC(=O)c4ccc(C)c(F)c4)CC3)n[nH]2)cc1	x	21.0%	x	x
CCOC(=O)C1=C(CC)Nc2ccccc2N/C1=N\S(=O)(=O)c1cc(Br)ccc1Br	21.2µM*	u	-9.3%	-4.5%
Fc1ccc(C(CCNCc2cccs2)c2ccco2)cc1 (stereo not drawn)	3.6%	u	-6.9%	-3.5%
CCOc1ccc(CN2CCCCC23Cc2ccccc2CNC3=O)cc1 (stereo not drawn)	x	5.2%[6.33 µM]	x	x
COc1ccccc1C1=NOC(C(=O)Nc2cc(C)nn2-c2ccccc2)C1 (stereo not drawn)	x	5.8%	x	x
CCNC(=O)NC(=O)COC(=O)c1cc(-c2ccc(C)o2)nc2ccccc12	x	3.16µM*	x	x
O=C(Nc1ccc2c(c1)OCO2)C1CCN(c2ccc3nncn3n2)CC1	x	-13.2%	x	x
Cc1cc(C(=O)CCl)c(C)n1-c1cccc([N+](=O)[O-])c1	u	u	-2.0%	-20.5%
O=[N+]([O-])c1cc(S(=O)(=O)N2CCCC2)ccc1O	-13.4%	7.3%	1.9%	-0.1%
Cc1ccc(Nc2c3c(nc4ccccc24)CCC3)cc1F	x	u	-4.8%	5.1%
CC(C)NC(=O)c1ccc(-n2nc(Sc3ccc(Cl)cc3)ccc2=O)cc1	x	-4.8%	x	x
CCn1cc(SCC(=O)NCC2CCCO2)c2ccccc21 (stereo not drawn)	7.52µM*	-0.3%	-12.0%	-6.3%
SMILES	PLK1 PBD block	12-LOX inh	KAT2A inh	VDR inhibitor
CCOC(=O)c1sc2nc(C(C)N3CCCC3)[nH]c(=O)c2c1C (stereo not drawn)	x	34.7%	x	x
CC(C(=O)N1CCCCC1)N1CCN(S(=O)(=O)c2ccc(Cl)cc2)CC1 (stereo not drawn)	-4.3%	1µM*	-2.6%	-4.5%
COc1ccccc1-c1nc(NCc2cnc(C)cn2)c2ccccc2n1	x	20µM*	-10.3%	u
Cc1c(C(=O)OCC2CCCO2)[nH]c2c1C(=O)CC(c1ccc(N(C)C)cc1)C2 (stereo not drawn)	-8.7%	6.31µM*	-5.5%	-1.8%
CC(C)[C@H](NC(=O)c1ccccc1)C(=O)OCc1nnc(-c2ccccc2)o1	26.7µM*	-6.8%	-4.0%	-0.6%
Cc1ccc2c(C(=O)O)cc(-c3cccnc3)nc2c1C	x	11.2%	x	x
CC(C)OCCCNC(=S)NC1CCCC1	x	35.5µM*	x	x
CCN(CC)C(=O)N1CCc2ccccc21	29.9µM*	-1.3%	-7.5%	-20.0%
CC(=O)Nc1c(SC(F)(F)F)cc(SC(F)(F)F)cc1SC(F)(F)F	x	-18.6%	x	x
Cc1cccc(NC(=S)Nc2ccccn2)c1	-10.6%	28.2µM*	-0.6%	6.1%
